Bioassay records (PubChem)
In the library only some 8.1% were active in any assay of this set; here they are far more common.
Epigenetic derep = Quantitative High-Throughput Screen for Regulators of Epigenetic Control; 0.2% of 280,000 active; murine LDR cells, GFP reporter derepression, 30 h; Potency, µM (series often up to 53.9 µM), for inactives: at the top dose GFP activation, actives largely listed as activators; AID 1865, 2009; note: % of control where 0% means no effect; nearly all actives have a fitted effect of over 60% in size
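Reporter derepression read as number of fluorescent GFP-positive objects, 20-120 um in size, counted by laser-scanning cytometer. Mouse LDR line with an epigenetically silenced CMV-GFP locus; compound incubation 30 h, 37 C.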
Gal4-VP16 FLuc = VP16 counterscreen qHTS for inhibitors of ROR gamma transcriptional activity; Drosophila S2 Gal4-VP16 UAS-luciferase, luminescence, 20 h; Potency, µM (doses to about 53.6 µM), for inactives: top-dose activity, negative = inhibition, actives largely listed as inhibitors; 3.5% of 310,000 active;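 note: Gal4-VP16 expression switched on by copper sulfate through the metallothionein promoter; % is set by controls: 0 for no effect and ±100 for the full control effect; nearly all actives have a fitted effect of over 50% in size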
Sfp PPTase inh = qHTS Assay for Inhibitors of Bacillus subtilis Sfp phosphopantetheinyl transferase (PPTase) | 4'-phosphopantetheinyl transferase ffp (Bacillus subtilis), Q9F4F7 | Biochemical Sfp PPTase activity, qHTS | Potency, µM, for the others: largest response in the series, negative = inhibition, most hits filed as inhibitors | 3.5% of 310,000 active;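 note: the enzyme is Sfp with the accession as filed and its product quenches rhodamine fluorescence; 0% = enzyme reaction without inhibitor and -100% = no enzyme wells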
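Fluorescence-quenching assay with 15 nM Sfp, 5 uM rhodamine-CoA and 12.5 uM BHQ-2-labelled ybbR peptide in pH 7.6 Hepes/MgCl2 buffer. Enzyme was pre-incubated with compound for 15 min at room temperature. Rate was taken from the 30-min fluorescence change (525/598 nm).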
PINK1 expr mod = A Quantitative High throughput Screen to Identify Chemical Modulators of PINK1 Expression; PINK1 immunofluorescence, high-content cytometry, 24 h; Potency, µM (titrated, usually from 76.6 µM), without a hit: at the highest dose activation (PINK1 increase), actives largely listed as activators; 0.2% of 410,000 active; AID 624263, 2012; active = well fitted activation curve with a large enough effect; inconclusive = small, poorly fitted or top-dose-only effect; cell line not stated here; note: % of control where 0% means no effect; nearly all actives have a fitted effect of over 65% in size
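A stable cell line was treated with compounds at 5 concentrations for 24 hours, with CCCP as control. PINK1 levels and mitochondrial localization were measured by immunofluorescence with mitochondrial, cell and nuclear markers after fixation, read by laser-scanning cytometry.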
RORgamma inh = qHTS for inhibitors of ROR gamma transcriptional activity. Nuclear receptor ROR-gamma (Mus musculus), P51450. Drosophila S2 Gal4-RORgamma UAS-luciferase reporter, 20 h. Potency, µM (doses to about 53.6 µM), for the others: at the highest dose activity change, negative = inhibition, hits mostly inhibitors. 5.4% of 310,000 active. AID 2551, 2010; note: % is set by controls: 0 for no effect and ±100 for the full control effect; nearly all actives have a fitted effect of over 60% in size
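Drosophila Schneider cells stably carrying a metallothionein-driven Gal4 DBD–ROR gamma fusion and a UAS-Photinus luciferase reporter were exposed to compound for 1 hr, then induced with copper sulfate (700 uM final) for 20 hr at ambient temperature before luminescence reading.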
ClpP mod = qHTS Assay for Activators of ClpP. purified B. subtilis ClpP, FRET peptide cleavage, 20 min. Potency, µM (top dose mostly 57.5 µM), for the others: top-dose activity change, negative = active. AID 651965, 2013. 1.9% of 340,000 active. ATP-dependent Clp protease proteolytic subunit (Bacillus subtilis (strain 168)), P80244; active = well fitted falling curve with a large enough effect; inconclusive = small, poorly fitted or top-dose-only effect; inactive = no such curve, though single readings can be large or run the other way; note: the source files actives as falling curves though it sought activators and does not explain the sign; nearly all actives have a fitted effect of over 65% in size
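ClpP 10 microg/mL final, pH 8 Tris/KCl buffer with BSA, glycerol, Tween-20; compound pinned in; FRET-FV substrate; RT 20 min; Ex320/Em430; ΔFRET vs ADEP 5.8 microM, DMSO, no enzyme.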
* = called active by the depositor; u = inconclusive; x = no result given; ! = repeats disagree; [ ] = dose if it differs, or a comment. Unless noted, calls come from the whole dose curve; as a rule, active = well fitted curve in the direction sought with a large enough effect; inconclusive = small, poorly fitted or top-dose-only effect, or another doubt; inactive = no such curve, though single readings can be large; an effect the other way counts as inactive or inconclusive. Potency is the fitted concentration of half-maximal effect.

SMILES	Epigenetic derep	Gal4-VP16 FLuc	Sfp PPTase inh	PINK1 expr mod	RORgamma inh	ClpP mod
CCN(CC)c1ccc(/C=C/[N+](=O)[O-])cc1	15.1%	-73.3%	u	8.3%	8.91µM*	2.3%
S=C1NC2(CCCCC2)NC12CCCCC2	-1.6%	u	15.4%	1.9%	8.91µM*	0.6%
COc1ccc(C(=O)C2CCCN(Cc3cnc(C)s3)C2)c(OC)c1 (stereo unspecified)	-0.1%	-20.7%	8.7%	-1.2%	27.0%	x
C=CC[C@]1(O)CC[C@H]2[C@@H]3CCC4=CC(=O)CCC4=C3C=C[C@@]21C	x	0.8%	u	x	23.1%	x
COc1ccccc1-n1c(O)c(/C=N/NC(=S)Nc2ccccc2)c(=O)[nH]c1=S	1.1%	0.7%	10µM*	-0.4%	-0.8%	-3.6%
COc1ccc(Cn2c(N)c(C(=O)NCc3ccco3)c3nc4ccccc4nc32)cc1	3.2%	-9.4%	44.7µM*	8.3%	u	31.6µM*
COC(=O)[C@H]1[C@@H](c2ccccc2)[C@@]2(c3ccccc3)Oc3ccccc3[C@@]1(O)[C@@H]2O	1.1%[10.1 µM]	1.5%[10 µM]	5.8%	x	-13.0%[10 µM]	x
O=c1c2cc(N3CCOCC3)ccc2[nH]c(=S)n1Cc1ccc(Cl)cc1	6.7%	0.562µM*	15.8µM*	12.7%	8.91µM*	10.9%
Cc1cc(C)n(-c2ccc(NN=C(C#N)C#N)cc2)n1	1.5%	10µM*	u	u	u	2.5%
CO[C@@H](COC(N)=O)C1=C(N2CC2)C(=O)C(C)=C(N2CC2)C1=O	x	11.2µM*	-7.6%	x	u	x
O=C1NC(=O)N(Cc2ccc(F)cc2)C(=O)/C1=C\c1ccc([N+](=O)[O-])s1	8.5%	8.3%	39.8µM*	8.4%	23.3%	x
N#CC(C#N)=Cc1ccc(O)cc1	x	u	22.4µM*!	x	u	x
CCOP(=S)(OCC)OCCSCC	x	-3.4%	-9.9%	x	24.6%	x
CCc1ccc(-n2c(=O)c3sc4ccccc4c3n(CC(=O)NC3CCCC3)c2=O)cc1	u	x	x	4.8%	x	4.6%
O=C(NCNC(=O)N[C@H]1C(=O)NC(=O)N1CO)N[C@H]1C(=O)NC(=O)N1CO	5.2%[16.9 µM]	9.2%[17 µM]	11.8%	x	-25.9%[16.9 µM]	x
COc1ccc(C(=O)C2CCCN(Cc3ccccn3)C2)c(OC)c1 (stereo unspecified)	1.4%	-12.5%	-2.6%	5.8%	10µM*	0.6%
CC1(C)CN=C(NCc2ccccc2)S1	x	x	x	-0.7%	x	-1.7%
Cc1cnc(NC(=O)CN2CCCCC2)s1	x	x	10.1%	1.5%	x	14.1µM*
O=C(O)Cn1cc(/C=C2\C(=O)NC(=O)N(c3ccc(F)cc3)C2=O)c2ccccc21	x	-8.1%	-4.4%	x	29.5%	x
CN=C=O	x	-4.3%	x	x	7.1%	x
COc1ccc(/C=C2/C(=O)NC(=O)N(C3CCCCC3)C2=O)cc1CSc1ccccn1	0.2%	u	56.2µM*	x	25.6%	x
Oc1ccc(/C=N/NP(=S)(c2ccccc2)c2ccccc2)c(O)c1O	3.8%	-1.1%	39.8µM*	x	-37.0%	1.2%
Cc1ccc(-c2nc3ccccc3c(=O)n2-c2cc(C)ccn2)cc1	-1.0%	-3.9%	7.1%	-0.2%[38.3 µM]	-3.1%	-0.2%
O=C1NC(=O)C(=Cc2ccc3ccccc3c2)C(=O)N1	1.6%	5.9%	39.8µM*	1.6%	-13.7%	4.2%
Cc1o[nH]c(=O)c1C[C@@H](N)C(=O)O	1.1%	0.3%	79.4µM*!	x	-7.0%	x
SMILES	Epigenetic derep	Gal4-VP16 FLuc	Sfp PPTase inh	PINK1 expr mod	RORgamma inh	ClpP mod
C[S@@](=O)CCCCN=C=S	x	-11.4%	-7.8%	x	3.16µM*	x
CC(=O)Nc1ccc([As](=O)(O)c2ccc([N+](=O)[O-])cc2)cc1	-1.0%	2.7%	23.1%	1.6%	26.1%	x
CC(C)C#N	x	3.6%	x	x	2.6%	x
COCCCNC(=S)NCCCNc1nc2cc(C)cc(C)c2cc1C#N	0.2%	u	-13.5%	-1.5%	6.31µM*	x
OCC1OC(n2cnc3c(Cl)ncnc32)C(O)C1O (stereo unspecified)	1.7%	0.6%	31.7%	3.4%	-11.8%	x
CCCCCn1c(=O)c(C(=O)Nc2nc3ccccc3[nH]2)c(O)c2ccccc21	1.1%	5.2%	16.1%	4.7%	-4.2%	x
Cc1ccc(N2C(=O)NC(=O)/C(=C\c3ccc(N4CCOCC4)cc3)C2=O)cc1	0.0%	2.8%	17.8µM*	0.9%	1.1%	u
C=CC[C@]1(O)CCC2C3CCC4=CCCCC4C3CCC21C (stereo partly specified)	4.0%	1.7%	-9.3%	x	-39.3%	x
C=CCN1C(=O)NC(=O)/C(=C/c2cnc(SC)nc2)C1=O	-1.0%	0.0%	31.6µM*	3.3%	-21.9%	-1.0%
COc1cccc(N2C(=O)/C(=C/c3ccc(C)o3)C(=O)NC2=S)c1	x	1.5%	25.1µM*	0.9%	-13.2%	-1.0%
CCOC(=O)Cn1cc(C(=O)c2ccccc2F)c2ccccc21	-1.1%	0.8%	5.9%	0.5%	41.5%	0.3%
CCCCOCCCn1c(N)c(C(=O)OCCOC)c2nc3ccccc3nc21	4.1%	-0.3%	13.2%	5.1%	33.3%	1.6%
CCCCC/C=C\C/C=C\C/C=C\CCCCC(=O)NCCO	-1.1%	-7.4%	1.9%	x	-19.5%	x
CC/C(=N\NC(=O)c1ccccc1Cl)c1c(O)n(C2CCCCC2)c(=O)[nH]c1=O	x	12.6µM*	15.4%	1.0%	7.94µM*	-1.0%
CN1C2CC(=O)CC1C(O)C2 (stereo unspecified)	x	-4.6%	15.0%	x	-5.3%	x
O=c1ccc2cc(OC3OC(CO)C(O)C(O)C3O)c(O)cc2o1 (stereo unspecified)	-0.6%	-22.0%	u	x	u	x
O=C(NC1CCCCC1)Oc1cc2oc(=O)sc2cc1Cl	-2.6%	-10.8%	3.55µM*	0.1%	11.8%	x
Cc1cccc(N2C(=O)NC(=O)/C(=C\c3ccc(N4CCOCC4)cc3)C2=O)c1	-1.0%	-8.9%	25.1µM*	-2.1%	0.5%	x
